Consider 64 molecules from PubChem BioAssay AID651548 (Broad Institute, 2012).

Where “and” joins values, the source holds several entries; their conditions need not be identical. Equal entries are not always repeated. The campaign covered roughly 57,000 compounds. About 200 (0.35%) were called active. Many of the other results were omitted from the sample, so actives are more common in it than they were. A number with no mark means an inactive call.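 How the source made its calls: active means mean inhibition of replicates at least 50% and every single replicate also reaching 50%; inconclusive means mean inhibition at least 50% but some replicate falls below 50%; inactive means mean inhibition under 50%.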

This assay deals with Histone-lysine N-methyltransferase EZH2 (Homo sapiens) (UniProt Q15910). As to the kind of experiment: inhibition of PRC2 H3K27 methylation – biochemical, DELFIA time-resolved fluorescence, single point, primary screen (AID 651548).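 Further: dimethyl H3K27 on biotinylated H3 21-44 peptide detected by antibody; plate controls were median neutral control wells for no effect and median positive control wells for full effect.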 Conditions: DELFIA TRF, 1 h, at 12.5 µM, hits give high values.
Histone-lysine N-methyltransferase EZH2 (Homo sapiens), sequence (Q15910 whole entry, looked up): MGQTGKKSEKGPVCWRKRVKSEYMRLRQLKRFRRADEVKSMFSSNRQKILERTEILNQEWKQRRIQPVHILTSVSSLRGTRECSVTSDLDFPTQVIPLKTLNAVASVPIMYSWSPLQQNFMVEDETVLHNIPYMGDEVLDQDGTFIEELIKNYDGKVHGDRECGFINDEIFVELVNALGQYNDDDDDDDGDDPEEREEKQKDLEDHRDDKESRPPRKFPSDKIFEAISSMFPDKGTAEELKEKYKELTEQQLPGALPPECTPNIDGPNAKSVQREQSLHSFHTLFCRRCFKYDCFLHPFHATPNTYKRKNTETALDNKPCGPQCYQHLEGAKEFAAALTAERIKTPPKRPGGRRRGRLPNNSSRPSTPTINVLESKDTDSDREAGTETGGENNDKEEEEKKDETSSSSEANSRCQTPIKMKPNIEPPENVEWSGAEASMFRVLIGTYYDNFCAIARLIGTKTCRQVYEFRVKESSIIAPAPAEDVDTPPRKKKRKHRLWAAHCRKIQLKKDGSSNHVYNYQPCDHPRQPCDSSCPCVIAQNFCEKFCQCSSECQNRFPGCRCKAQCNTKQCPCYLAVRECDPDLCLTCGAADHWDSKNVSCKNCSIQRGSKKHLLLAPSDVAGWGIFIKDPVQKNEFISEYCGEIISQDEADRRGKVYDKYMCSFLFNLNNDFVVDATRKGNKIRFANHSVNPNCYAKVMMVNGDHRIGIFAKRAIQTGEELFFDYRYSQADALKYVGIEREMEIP
As for `CO[C@@H]1CN(C)C(=O)c2cc(NC(=O)c3cnccn3)ccc2OC[C@@H](C)N(C(=O)C2CC2)C[C@@H]1C`, the inhibition is 3.91%. As to `COc1cccc(-c2cnc3c(c2)C(=O)N([C@H](C)CO)C[C@@H](C)[C@H](CN(C)Cc2ccc(F)cc2)O3)c1`, the inhibition was 10%.

Turning to `CCCN(C)C[C@H]1Oc2cc(C#CCC3CCCC3)ccc2S(=O)(=O)N([C@@H](C)CO)C[C@@H]1C`, the inhibition is 10.9%. As for `CO[C@@H]1CN(C)C(=O)c2cc(NC(C)=O)ccc2OC[C@@H](C)N(C(=O)NC2CCCCC2)C[C@H]1C`, the inhibition was 3.91%. In the case of `OC[C@@]1(O)CO[C@H](OC[C@H]2O[C@@H](OC(CCCCc3ccc(O)cc3)CCc3ccc(O)cc3)[C@H](O[C@H]3OC[C@](O)(CO)[C@H]3O)[C@@H](O)[C@@H]2O)[C@@H]1O` (some centres undefined), the inhibition was 99% (active).

Turning to `CCCC(=O)Nc1ccc2c(c1)C(=O)N(C)C[C@@H](OC)[C@@H](C)CN(C(=O)CC)[C@H](C)CO2`, the inhibition is 8.4%. For the molecule `CO[C@H]1CN(C)C(=O)c2ccc(NC(C)=O)cc2OC[C@@H](C)NC[C@H]1C`, the inhibition was -8.55%. Consider `COC(=O)[C@H](Cc1ccc(N=[N+]=[N-])cc1)N1CC2=C[C@@H](C3CC3)n3c(=O)n(C)c(=O)n3[C@H]2[C@@H]1[C@@H](O)Cc1ccccc1`, for which the inhibition is 1.09%. For the molecule `COCC#Cc1ccc2c(c1)O[C@H](CN(C)C(=O)CN(C)C)[C@@H](C)CN([C@H](C)CO)S2(=O)=O`, the inhibition was -3.07%. Turning to `CN(C)Cc1cn(CC[C@H]2CC[C@H](NC(=O)Nc3ccccc3F)[C@@H](CO)O2)nn1`, the inhibition is 24.4%.

Consider `CO[C@@H]1CN(C)C(=O)c2cc(NC(=O)c3cnccn3)ccc2OC[C@@H](C)N(CC2CC2)C[C@H]1C`, for which the inhibition is -3.51%. Regarding `O=C(C[C@H]1CC[C@H](NC(=O)Nc2ccccc2F)[C@@H](CO)O1)NCc1ccccc1`, the inhibition is 4.86%. As for `CO[C@@H]1CN(C)C(=O)c2cc(NC(=O)NC3CCCCC3)ccc2OC[C@@H](C)N(C(C)=O)C[C@H]1C`, the inhibition is 0.307%. Take `OC[C@H]1O[C@@H](OCc2ccccc2)[C@H](O[C@@H]2OC[C@](O)(CO)[C@H]2O)[C@@H](O)[C@@H]1O`: the inhibition is 10.5%. With `O=C(C[C@@H]1C[C@@H]2c3cc(NC(=O)c4ccc5c(c4)OCO5)ccc3O[C@@H]2[C@H](CO)O1)NCC1CC1`, the inhibition was 6.48%.

For the molecule `O=C(Nc1ccccc1F)N[C@@H]1C=C[C@H](CC(=O)N2CCCCC2)O[C@@H]1CO`, the inhibition was -6.07%.

As to `COCC(=O)Nc1ccc2c(c1)C(=O)N(C)C[C@H](OC)[C@@H](C)CN(CC1CC1)[C@@H](C)CO2`, the inhibition was 9.52%. For `C[C@@H]1CN([C@H](C)CO)S(=O)(=O)c2ccc(-c3ccccc3)cc2O[C@@H]1CN(C)C(=O)C1CC1` the value was 7.84%; for `O=C(CCCCCCC(=O)Nc1ccccc1O)N/N=C/c1ccc(Oc2ccccc2)cc1`, 60.3% (active); for `CCC(=O)N1C[C@H](C)[C@H](OC)CN(C)C(=O)c2ccc(NC(=O)c3cnccn3)cc2OC[C@@H]1C`, 10.3%. With `C/C=C/c1ccc2c(c1)O[C@@H](CN(C)C(=O)NC1CCCC1)[C@@H](C)CN([C@H](C)CO)S2(=O)=O`, the inhibition is 10.7%. As to `CN1CCN(C(=O)c2cc3c(c(-c4cccc(-c5ccc(C(=O)N(C)C)cc5)c4)n2)[C@@H](CCO)N([S@](=O)C(C)(C)C)C3)CC1`, the inhibition is -12.8%.

In the case of `CN(C)CCCSc1ccccc1NC(=O)/C=C/c1ccccc1`, the inhibition was 7.12% and -8.56%. Take `C[C@@H]1CN([C@H](C)CO)C(=O)c2cc(NC(=O)CCCN(C)C)ccc2O[C@@H](C)CCCCO[C@H]1CN(C)CC1CCCCC1`: the inhibition was -6.09%. As for `O=C(C[C@H]1C[C@H]2c3cc(NC(=O)CC4CC4)ccc3O[C@H]2[C@H](CO)O1)NCc1ccccc1`, the inhibition is -28.9%. To `CO[C@@H]1CN(C)C(=O)c2cc(NC(=O)Nc3ccc4c(c3)OCO4)ccc2OC[C@@H](C)NC[C@@H]1C` belongs 3.91%; to `CO[C@H]1CN(C)C(=O)c2ccc(NS(=O)(=O)c3cn(C)cn3)cc2OC[C@@H](C)N(C)C[C@@H]1C`, -2.12%; to `COc1cccc(S(=O)(=O)N[C@H]2C=C[C@H](CC(=O)NCc3ccc(Cl)cc3)O[C@@H]2CO)c1`, 7.24%. With `CC(C)NC(=O)N(C)C[C@H]1Oc2ncc(-c3ccccc3F)cc2C(=O)N([C@@H](C)CO)C[C@@H]1C`, the inhibition was -0.301%.

As for `CCC(=O)N(C)C[C@H]1Oc2cc(C#CC3CC3)ccc2S(=O)(=O)N([C@H](C)CO)C[C@H]1C`, the inhibition was -6.49%. `C[C@@H]1CN([C@@H](C)CO)S(=O)(=O)c2ccc(C#CCC3CCCC3)cc2O[C@@H]1CN(C)C`: the inhibition was -6.13%.

As to `COc1cccc(S(=O)(=O)N[C@@H]2C=C[C@H](CC(=O)NC3CCC3)O[C@H]2CO)c1`, the inhibition was 4.61%. As for `CO[C@H]1CN(C)C(=O)c2cc(NC(=O)C3CCCC3)ccc2OC[C@@H](C)N(C(=O)CC2CC2)C[C@@H]1C`, the inhibition was 4.88%. To `C[C@@H]1CN([C@@H](C)CO)S(=O)(=O)c2ccc(-c3ccc(C#N)cc3)cc2O[C@H]1CN(C)Cc1ccccn1` belongs 5.38%; to `CO[C@H]1CN(C)C(=O)c2cc(NC(=O)NC(C)C)ccc2OC[C@@H](C)NC[C@@H]1C`, 4.41%.

With `CO[C@@H](CN(C)S(=O)(=O)c1ccc(C)cc1)[C@@H](C)CN([C@@H](C)CO)S(=O)(=O)c1cccc(Cl)c1`, the inhibition was 9.64%. On to `O=C(C[C@@H]1CC[C@@H](NC(=O)C2CC2)[C@H](CO)O1)NCc1ccncc1`, for which the inhibition was 9.6%. As to `C/C=C/c1ccc2c(c1)O[C@H](CN(C)C(=O)C1CCCCC1)[C@@H](C)CN([C@@H](C)CO)S2(=O)=O`, the inhibition is 13.7%.

`CO[C@@H]1CN(C)C(=O)c2ccc(NC(=O)c3ccccn3)cc2OC[C@@H](C)N(C(=O)C2CCCCC2)C[C@H]1C`: the inhibition is -0.858%. As for `COc1cccc(NC(=O)N[C@@H]2C=C[C@H](CC(=O)NCc3ccccn3)O[C@H]2CO)c1`, the inhibition was -2.05%. As for `COc1ccccc1-c1cccc(-c2nc(C(=O)N3CCN(C)CC3)cc3c2[C@H](CCO)N([S@@](=O)C(C)(C)C)C3)c1`, the inhibition is 1.13%.

In the case of `O=C(C[C@@H]1C=C[C@H](NC(=O)C2CCOCC2)[C@H](CO)O1)NCc1ccncc1`, the inhibition is 7.09%. Take `C[C@@H]1CN([C@@H](C)CO)C(=O)c2cc(C#CC3CCCCC3)cnc2O[C@@H]1CN(C)Cc1cncnc1`: the inhibition is -2.95%.

For the molecule `CCC(=O)N1C[C@@H](C)[C@H](OC)CN(C)C(=O)c2ccc(NC(=O)COC)cc2OC[C@@H]1C`, the inhibition is 2.05%. Regarding `CNC[C@@H]1Oc2cc(C#CC3(O)CCCC3)ccc2S(=O)(=O)N([C@@H](C)CO)C[C@H]1C`, the inhibition was -0.413%. With `COCC#Cc1cnc2c(c1)C(=O)N([C@H](C)CO)C[C@H](C)[C@H](CN(C)C(=O)Nc1cc(F)ccc1F)O2`, the inhibition is 0.676%. In the case of `COCC(=O)N(C)C[C@@H]1Oc2ncc(-c3ccccc3OC)cc2C(=O)N([C@@H](C)CO)C[C@@H]1C`, the inhibition is 16.6%. For the molecule `COc1cccc(S(=O)(=O)N[C@H]2C=C[C@@H](CC(=O)NCc3ccc(F)cc3)O[C@@H]2CO)c1`, the inhibition is 13.3%. In the case of `CCC(=O)Nc1ccc2c(c1)OC[C@@H](C)N(Cc1cncnc1)C[C@H](C)[C@@H](OC)CN(C)C2=O`, the inhibition was -1.64%.

With `COc1ccccc1-c1cn(CC[C@H]2CC[C@@H](NC(=O)Cc3ccccn3)[C@@H](CO)O2)nn1`, the inhibition was 9.32%.

For the molecule `O=C(C[C@@H]1CC[C@@H](NC(=O)c2ccc3c(c2)OCO3)[C@H](CO)O1)NCc1ccc(F)cc1`, the inhibition was -0.86%. In the case of `COC(=O)C1=CO[C@@H](O[C@@H]2O[C@H](CO)[C@@H](O)[C@H](O)[C@H]2O)[C@@H]2[C@@H](C)[C@@H](OC(=O)C3=CO[C@@H](O[C@@H]4O[C@H](CO)[C@@H](O)[C@H](O)[C@H]4O)[C@@H]4[C@@H](C)[C@@H](OC(C)=O)C[C@H]34)C[C@H]12`, the inhibition was -4.29%. With `O=C(C[C@@H]1CC[C@H](NC(=O)C2CC2)[C@@H](CO)O1)NCc1ccncc1`, the inhibition was 3.36%. For `O=C(N[C@H]1CC[C@@H](CCNS(=O)(=O)c2cccc(Cl)c2)O[C@@H]1CO)c1ccncc1`, the inhibition is 4.59%. Take `CCC(=O)N1C[C@@H](C)[C@H](OC)CN(C)C(=O)c2ccc(NC(=O)c3cc(C)on3)cc2OC[C@H]1C`: the inhibition is 7.38%. Consider `Cc1ccc(S(=O)(=O)N[C@@H]2CC[C@H](CCn3cc(-c4cccc(F)c4)nn3)O[C@@H]2CO)cc1`, for which the inhibition is -11.1%. Turning to `O=C(C[C@H]1CC[C@H](NC(=O)c2ccncc2)[C@H](CO)O1)Nc1ccccc1`, the inhibition is 16.3%.

For `COc1cccc(-c2ccc3c(c2)O[C@H](CN(C)C(=O)c2ccccc2F)[C@@H](C)CN([C@@H](C)CO)S3(=O)=O)c1`, the inhibition was 0.0695%. As for `Cc1ccccc1S(=O)(=O)NCC[C@@H]1CC[C@H](NC(=O)C2CC2)[C@@H](CO)O1`, the inhibition is -14.1%. With `CCOC(=O)C1CCCN(C(=O)c2c[nH]n3c(=O)c(Cc4ccc(Cl)cc4)c(C)nc23)C1` (centres undefined), the inhibition is 11.7%.

Consider `CCCNC(=O)C[C@H]1C[C@@H]2c3cc(NC(=O)NC4CCCC4)ccc3O[C@@H]2[C@@H](CO)O1`, for which the inhibition was 5.85%. To `CCCCCc1ccc(/C=C/C(=O)Nc2ccccc2C(=O)O)cc1` belongs 61.8% (active). Take `COc1ccc(CN2C[C@@H](C)[C@H](OC)CN(C)C(=O)c3cc(NC(C)=O)ccc3OC[C@@H]2C)cc1`: the inhibition is -2.6%. Regarding `C[C@@H](NC(=O)C[C@@H]1CC[C@H](NC(=O)Cc2ccccn2)[C@H](CO)O1)c1ccccc1`, the inhibition was 5.38%.

Broadly, the inhibition is the drop in the measured response relative to a control, in per cent.
